Source: PubChem (Broad Institute)
The list is not random: actives were taken first. Their share in the collection is about 3.2%.
INS-1E GSIS act: primary screen for activators of insulin secretion dependent on glucose, INS-1E cells, GLuc reporter luminescence. 370,000 tested, 0.61% active. activation, % at 16.6 µM. INS-1E GLuc reporter insulin secretion, 2-3 h. AID 743287;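 active means lowest replicate activation of at least 40%, so every replicate reaches that level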;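 further: 0% = median of neutral control wells and 100% = median of IBMX positive control wells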
Ecoli rRNA inh: selective bacterial rRNA inhibition in E. coli; E. coli WT GFP vs humanized-ribosome RFP mutants, fluorescence, 24 h; stronger effect = lower value; DMSO median 0, no signal -100; 350,000 tested, 1.6% active; AID 720706; GFP signal change (wild-type ribosome), % (no concentration beside the values);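 active means significant combined selectivity score with lowered wild-type GFP, culture density cut under 30%, mutant RFP and density less affected; inactive means any of these conditions unmet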
ERAP1 HTS inh: blocks human ERAP1 aminopeptidase activity | Q9NZ08 | recombinant ERAP1, Leu-AMC fluorescence, 60 min | 340,000 tested, 0.15% active | inhibition, % at 10.7 µM;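 active means mean replicate inhibition of at least 30%, or all replicates individually reaching that 30% level; inactive means mean below 30% and not every replicate reaching it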;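 further: 0% = neutral control wells and 100% = L-leucinethiol positive control wells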
Target sequence (Q9NZ08 whole entry, looked up): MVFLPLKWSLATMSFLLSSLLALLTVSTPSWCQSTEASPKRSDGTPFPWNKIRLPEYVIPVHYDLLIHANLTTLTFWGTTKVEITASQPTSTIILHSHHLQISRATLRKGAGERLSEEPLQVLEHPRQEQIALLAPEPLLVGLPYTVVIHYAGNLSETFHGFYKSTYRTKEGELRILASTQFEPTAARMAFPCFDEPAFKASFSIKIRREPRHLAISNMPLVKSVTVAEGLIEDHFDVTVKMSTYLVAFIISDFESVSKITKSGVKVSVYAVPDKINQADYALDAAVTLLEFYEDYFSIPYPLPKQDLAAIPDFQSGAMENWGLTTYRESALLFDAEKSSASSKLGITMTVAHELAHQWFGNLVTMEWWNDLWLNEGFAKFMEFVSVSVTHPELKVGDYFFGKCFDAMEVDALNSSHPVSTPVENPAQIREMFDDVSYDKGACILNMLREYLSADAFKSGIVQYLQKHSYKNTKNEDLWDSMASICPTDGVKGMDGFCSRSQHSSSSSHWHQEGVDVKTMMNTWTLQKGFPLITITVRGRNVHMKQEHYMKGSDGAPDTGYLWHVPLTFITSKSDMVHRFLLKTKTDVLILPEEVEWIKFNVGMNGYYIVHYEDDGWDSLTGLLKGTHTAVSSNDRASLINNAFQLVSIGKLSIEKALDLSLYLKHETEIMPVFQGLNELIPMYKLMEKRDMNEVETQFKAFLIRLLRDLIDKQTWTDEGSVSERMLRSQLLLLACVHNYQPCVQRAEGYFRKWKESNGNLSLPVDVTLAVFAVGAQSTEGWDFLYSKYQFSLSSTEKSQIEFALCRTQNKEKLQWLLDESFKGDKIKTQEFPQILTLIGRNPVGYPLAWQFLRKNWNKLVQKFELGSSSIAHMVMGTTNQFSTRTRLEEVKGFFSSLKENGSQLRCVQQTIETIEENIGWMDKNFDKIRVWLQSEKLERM
PGC1a acetyl inh: modulators of PGC1a acetylation; 350,000 tested, 0.17% active; inhibition, % at 15.6 µM; U2OS PGC1a acetylation, AlphaScreen anti-acetyl-lysine; with virally co-expressed GCN5 acetyltransferase;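 active means every replicate shows inhibition of at least 40%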;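 further: 0% = neutral control wells and 100% = positive control wells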
CaV13 ICDI inh: Disruptors of the CACNA1D IQ motif to Ca2+-dependent inactivation inhibitor domain association, primary screening, Förster resonance energy transfer in intact living …; HEK cells, CFP/YFP FRET ICDI-IQ, plate reader, 10 min; percent FRET-ratio fall versus neutral wells; inhibition, % at 12.3 µM; 340,000 tested, 0.098% active;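 active means mean replicate inhibition of at least 30% and at least 1% of replicates passing that level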;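 further: 0% = median of the neutral control wells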
DENV2 CPE rescue: inhibitors of DENV2 cytopathic effect; CPE inhibition, % at 9.99 µM; DENV2-infected cells, cytopathic effect rescue, plate reader; 350,000 tested, 1.7% active; in the data active means CPE inhibition above about 20%, passing the limit was not always enough; tested in BHK-21 cells;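 further: 0% = median of neutral control wells and 100% = median of positive control wells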
An asterisk follows results filed as active; . = no result shown.

SMILES	INS-1E GSIS act	Ecoli rRNA inh	ERAP1 HTS inh	PGC1a acetyl inh	CaV13 ICDI inh	DENV2 CPE rescue
Cc1ccc(-c2nc(N)s[n+]2-c2ccccc2)cc1	12	-16	-3	.	23	-5
COc1ccc(CNC(=O)CCNS(=O)(=O)c2ccc(Cl)cc2)cc1	8	-1	4	2	1	3
CC(=O)c1cccc(NC(=O)COC(=O)c2n[nH]c3ccccc23)c1	7	-23*	-1	-3	-7	6
C[C@H](CO)N1C[C@H](C)[C@H](CN(C)S(=O)(=O)c2ccc(F)cc2)Oc2c(NC(=O)C3CCOCC3)cccc2C1=O	-2	-1	2	-2	.	-10
COc1ccc(C2CN=NC23CCCc2ccccc2C3=O)cc1 (stereo not given)	.	.	.	-17	-4	.
C[C@H](CO)N1C[C@H](C)[C@@H](CN(C)Cc2ccc(Oc3ccccc3)cc2)Oc2c(NS(=O)(=O)c3ccc(F)cc3)cccc2C1=O	-15	0	-2	-1	.	39*
CC(=O)N(C)C[C@@H]1Oc2c(N)cccc2C(=O)N(C)C[C@@H]1C	27	2	.	.	.	.
CO[C@H]1CN(C)C(=O)c2ccc(NS(C)(=O)=O)cc2OC[C@H](C)N(Cc2nccs2)C[C@@H]1C	0	-4	0	6	.	0
CC(C)NC(=O)Nc1ccc2c(c1)C(=O)N([C@@H](C)CO)C[C@H](C)[C@H](CN(C)C(=O)Nc1cccc3ccccc13)O2	0	1	3	-1	.	0
COc1ccccc1NC(=O)CSc1nnc(Cc2ccccc2)o1	.	.	6	2	-7	9
O=S(=O)(Nc1ccc(-c2ccc3nncn3n2)cc1)c1ccccc1F	24	10	1	.	-6	-6
CCCc1ccc(OCc2ccc(C(=O)OC)o2)c(OC)c1	-41	-19*	0	-14	-5	-4
NNC(=O)C(=O)Nc1ccc(Cl)c(Cl)c1	-14	-1	-1	-8	-16	-12
Cc1ccc(C(=O)N/N=C/c2ccc(-c3cccc(Cl)c3)o2)cn1	.	-2	.	.	-2	-3
CCC1CN(C(=O)NCc2ccccc2)c2cc(Cl)ccc2O1 (stereo not given)	-35	-9	-2	2	-20	6
C/C(=N\NC(=O)c1ccccc1)c1ccc2c(c1)OCO2	.	.	.	-11	-5	.
COc1ccc(CCC(=O)NNC(=S)NCc2ccc(F)cc2)cc1	9	-29*	4	0	-8	.
C[C@H]1CN([C@@H](C)CO)C(=O)c2cc(NC(=O)C3CC3)ccc2O[C@H]1CN(C)CC1CCCCC1	8	4	0	-4	.	1
CCOc1ccc(N(CC(=O)Nc2cccc(C)c2)S(C)(=O)=O)cc1	-27	-4	-2	-4	-5	43*
Clc1cc(Br)ccc1OCCCn1ccnc1	18	-25	-1	-8	-5	37*
CCc1ccc(NC(=O)C(C)OC(=O)Cn2[nH]c(=O)c3ccccc3c2=O)cc1 (stereo not given)	33	3	-2	4	-6	60*
O=C(NCc1ccccn1)C1CCN(S(=O)(=O)c2ccccc2F)CC1	21	5	2	3	-5	4
